Assay results from paper PMC5540273 (PLoS ONE, 2017).

What was measured:
Conditions in all cases: concentration: 1 μM, replicates: in singlicate; n = 1
PIK3C2G = test system: PIK3C2G
PIK3CA = test system: PIK3CA
PIK3CB = test system: PIK3CB
PIK3CD = test system: PIK3CD
PIK3CG = test system: PIK3CG
PIK4CB = test system: T1, PIK4CB
T1 construct: gene PI4KB

PIKFYVE = test system: PIKFYVE
PIM1 = test system: PIM1
PIM2 = test system: PIM2
PIM3 = test system: PIM3
PIP5K1A = test system: PIP5K1A
PIP5K1C = test system: PIP5K1C
PIP5K2B = test system: PIP5K2B
PIP5K2C = test system: T2, PIP5K2C
T2 construct: gene PIP4K2C

PKAC-alpha = test system: T3, PKAC-alpha
T3 construct: gene PRKACA

PKAC-beta = test system: T4, PKAC-beta
T4 construct: gene PRKACB

PKMYT1 = test system: PKMYT1
PKN1 = test system: PKN1
PKN2 = test system: PKN2
PLK1 = test system: PLK1
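Note: KINOMEscan kinase panel screen.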

Row | SMILES | %Inh (PIK3C2G) [%] | %Inh (PIK3CA) [%] | %Inh (PIK3CB) [%] | %Inh (PIK3CD) [%] | %Inh (PIK3CG) [%] | %Inh (PIK4CB) [%] | %Inh (PIKFYVE) [%] | %Inh (PIM1) [%] | %Inh (PIM2) [%] | %Inh (PIM3) [%] | %Inh (PIP5K1A) [%] | %Inh (PIP5K1C) [%] | %Inh (PIP5K2B) [%] | %Inh (PIP5K2C) [%] | %Inh (PKAC-alpha) [%] | %Inh (PKAC-beta) [%] | %Inh (PKMYT1) [%] | %Inh (PKN1) [%] | %Inh (PKN2) [%] | %Inh (PLK1) [%]
1 | Cc1cccc(Nc2nc(N[C@H]3CCCC[C@H]3N)ncc2C(N)=O)c1.Cl [GSK986310] | 0 | 0 | 0 | 0 | 3 | 0 | 0 | 43 | 56 | 88 | 0 | 63 | 9 | 12 | 19 | 29 | 16 | 34 | 9 | 1
2 | CC(C)c1nc(-c2cccc(NS(=O)(=O)c3c(F)cccc3F)c2)c(-c2ccnc(Nc3ccc(N4CCOCC4)nc3)n2)s1.Cl [GSK1723980] | 0 | 0 | 0 | 0 | 0 | 0 | 0 | 0 | 0 | 0 | 0 | 20 | 18 | 85 | 0 | 0 | 0 | 16 | 0 | 0
3 | CC(C)NCC(Cc1ccccc1)NC(=O)c1cc(Br)c(-c2ccnc3[nH]ccc23)s1.Cl.Cl (centres unmarked) [GSK1383281] | 0 | 0 | 0 | 0 | 0 | 0 | 0 | 11 | 0 | 0 | 14 | 49 | 17 | 37 | 99.4 | 99 | 0 | 40 | 57 | 0
4 | COc1cc(Nc2nccc(N3CCC(NS(=O)(=O)c4ccc(NC(C)=O)cc4)CC3)n2)cc(OC)c1OC [GSK1379825] | 9 | 0 | 0 | 91.6 | 99.7 | 9 | 82 | 0 | 0 | 0 | 11 | 56 | 0 | 77 | 0 | 0 | 40 | 16 | 0 | 4
5 | CCNC(=O)/C=C/c1n[nH]c2cc(Sc3ccccc3C(=O)NC)ccc12 | 1 | 13 | 21 | 0 | 36 | 0 | 1 | 35 | 5 | 0 | 0 | 0 | 33 | 0 | 4 | 21 | 30 | 0 | 17 | 0
6 | N#CC1(c2cccc(C(=O)Nc3cccc(Oc4ccc5nc(NC(=O)C6CC6)sc5n4)c3)c2)CC1 | 0 | 0 | 0 | 0 | 0 | 0 | 0 | 0 | 17 | 7 | 3 | 59 | 0 | 23 | 34 | 0 | 0 | 0 | 0 | 13
7 | CN(C)CCNS(=O)(=O)c1ccc(-c2ccnc3[nH]ccc23)cc1 [GSK977620] | 0 | 0 | 0 | 9 | 8 | 0 | 0 | 1 | 0 | 0 | 8 | 32 | 0 | 0 | 98.4 | 97.7 | 14 | 9 | 56 | 0
8 | Cc1ccc(-c2ccc3occ(-c4ccc(S(C)=O)cc4)c3c2)nn1 (centres unmarked) | 18 | 0 | 0 | 2 | 8 | 0 | 3 | 4 | 9 | 4 | 0 | 42 | 17 | 58 | 0 | 0 | 11 | 0 | 9 | 0
9 | O=C(Nc1n[nH]c2nc(-c3cccc(O)c3)ccc12)C1CC1 [SB-711805] | 16 | 0 | 0 | 0 | 17 | 12 | 15 | 11 | 81 | 10 | 32 | 98 | 8 | 0 | 3 | 0 | 0 | 0 | 24 | 0
10 | CC(=O)Nc1cn2nc(Oc3cccc(NC(=O)c4cccc(C(F)(F)F)c4)c3)ccc2n1 | 0 | 0 | 0 | 0 | 0 | 0 | 0 | 9 | 9 | 0 | 11 | 5 | 0 | 32 | 8 | 52 | 0 | 0 | 23 | 0
